Source: PubChem BioAssay AID463173 (ICCB-Longwood Screening Facility, Harvard Medical School, 2010)
The whole screen tested about 52,000 compounds, of which about 4,300 (8.3%) were called active. Cut-off read from the data, not from the text of the source: active = survival mostly below about 52% (no sharp cut-off); inactive = mostly above about 56%. The full list was thinned out, with actives kept by preference.

test system: DeltatarO mutant; assay: S. aureus survival, RN4220 and DeltatarO strains – OD600, teichoic acid synthesis inhibitors, primary screen (AID 463173); details: S. aureus RN4220 wild type/DeltatarO growth, OD600, 18 h, hits give low values, screened at 18.75 µg/mL (by protocol)

SMILES	survival
CCc1ccccc1N=C1SCC(=O)N1C	88% (inactive)
CCOC(=O)c1cc2c(=O)n3ccccc3nc2n(CCCOC)c1=NC(=O)c1c(-c2c(F)cccc2Cl)noc1C	54% (inactive)
Nc1nc(N)c(S(=O)(=O)c2ccccc2)c(Nc2ccccc2)n1	69% (inactive)
CCc1ccc(-c2nn(CC(=O)NC3CCCC3)c3c2cnc2ccc(C)cc23)cc1	37% (active)
CCN1CCN(c2ncc3c(n2)CCN(Cc2ccccc2C)C3)CC1	-1% (active)
Cc1ccc(OCCCn2c(CCNC(=O)C3CCCCC3)nc3ccccc32)c(C)c1	64% (inactive)
O=C(c1ccccc1Br)N(Cc1ccco1)Cc1ccco1	45% (active)
Cc1ccc(S(=O)(=O)N(CCO)Cc2ccccc2)cc1	87% (inactive)
O=C(Cc1ccccc1)N(Cc1cccnc1)c1nc2ccc(Cl)cc2s1	72% (inactive)
Cc1c(NC(=O)c2cc(-c3ccccc3O)on2)c(=O)n(-c2ccccc2)n1C	51% (active)
COc1ccc(OC)c(NC(=O)c2ccc(-c3nc(COc4ccccc4)c(C)o3)cc2)c1	62% (inactive)
Cc1ccc(C)c(NC(=O)CN2C(=O)c3cccnc3Oc3ccc(C)cc32)c1	80% (inactive)
CNC(=O)C1CCC(Cn2c(=O)c3sccc3n(Cc3ccc(F)cc3)c2=O)CC1 (stereo not drawn)	79% (inactive)
O=C(NCc1ccco1)C(c1ccco1)N(C(=O)Cn1nnc2ccccc21)c1ccccc1 (stereo not drawn)	65% (inactive)
Cc1ccccc1COC(=O)c1ccc(-c2nnn(Cc3ccccc3F)n2)cc1	54% (inactive)
CCc1sc(Nc2cccc(C)c2)nc1-c1cc2cccc(OC)c2oc1=O	94% (inactive)
CCOC(=O)c1c(-c2ccc(C)cc2)csc1NC(=O)c1nc(SCC)ncc1Cl	84% (inactive)
CCOc1ccccc1NC(=O)C(C)N(c1ccccc1)S(C)(=O)=O (stereo not drawn)	91% (inactive)
COc1cccc(CNCCSc2nnnn2C)c1OCc1ccccc1	79% (inactive)
O=C(Nc1ccc(F)c(F)c1)c1nc2ncccn2n1	82% (inactive)
O=C(Nc1cccc(C(F)(F)F)c1)c1cccnc1NCCO	77% (inactive)
O=C(CN1CCC(NC(=O)NC2CCCCC2)CC1)Nc1cccc(I)c1	100% (inactive)
CCOC(=O)c1c(NC(=O)C2c3ccccc3Oc3ccccc32)sc(C)c1C	12% (active)
CC(=O)Nc1cccc(NC(=O)C2CCCN2C(=O)Nc2ccccc2Cl)c1 (stereo not drawn)	113% (inactive)
CCOc1ccc(NC(=O)CSc2nnc3scc(-c4ccc(Cl)cc4)n23)cc1	48% (inactive)

SMILES	survival
N#CC1=C(N)NC(SCC(=O)Nc2ccc(Br)cc2)=C(C#N)C12CCCCC2	12% (active)
N#C/C(=C/c1ccc(-c2ccc(Cl)c(C(=O)O)c2)o1)C(=O)NC1CCCC1	96% (inactive)
COc1ccccc1Cn1cc(C(=O)c2ccc(Cl)cc2)c(=O)c2ccccc21	83% (inactive)
COc1cccc(-c2noc(CCCC(=O)NCc3ccco3)n2)c1	109% (inactive)
O=C1CC(c2nnc(Cc3ccc(F)cc3Cl)o2)CN1c1ccccc1 (stereo not drawn)	133% (inactive)
CCCCCn1c(NCc2ccc(OC)cc2)nc2ccccc21	33% (active)
N#CC(C#N)=Cc1ccc(-c2cccc(C(F)(F)F)c2)o1	114% (inactive)
COc1cc(-c2noc(-c3ccc(NCc4ccccc4)c([N+](=O)[O-])c3)n2)cc(OC)c1OC	79% (inactive)
Cc1c(C(=O)OCCOc2ccccc2)[nH]c2c1C(=O)CC(c1ccccc1Cl)C2 (stereo not drawn)	80% (inactive)
CC1CCN(C(=O)Cn2cc(SCC(=O)NCc3ccccc3Cl)c3ccccc32)CC1	64% (inactive)
COc1ccc(C2C(=O)N(C3CCC(C)CC3)CC(=O)N2C2CCCC2)cc1OC (stereo not drawn)	-2% (active)
CCC1CN(C(=O)N2CCC(C(=O)NCCCc3ccccc3)CC2)c2ccccc2O1 (stereo not drawn)	69% (inactive)
COC(=O)c1ccc(Nc2nc(-c3ccc(C)cc3)nc3ccccc23)cc1	9% (active)
Oc1ccc(-c2nc3ccc(Cl)cn3c2Nc2ccc3c(c2)OCO3)cc1	106% (inactive)
CCOc1ccc(N2CC(c3nc4ccccc4n3CCOc3ccc(CC)cc3)CC2=O)cc1 (stereo not drawn)	55% (active)
O=C(Nc1ccc2oc(-c3ccc(O)c(Br)c3)nc2c1)c1cc2ccccc2o1	49% (inactive)
Cc1ccc(C)c(N2CCN(C(=O)c3cc(C)nc4c3c(C)nn4-c3ccccc3)CC2)c1	126% (inactive)
O=C(c1ccc(Cl)cc1)n1nc(-c2ccccc2)nc1NCc1ccco1	29% (active)
Cc1c(NC(=O)c2cccs2)cccc1-c1nc2cc(Cl)ccc2o1	42% (inactive)
CCOC(=O)N1CCN(C(=O)CN(c2cccc(Cl)c2C)S(=O)(=O)c2ccc(C)cc2)CC1	119% (inactive)
COC(=O)c1ccccc1N(C)S(=O)(=O)c1cc2c3c(c1)CC(=O)N3CCC2	78% (inactive)
Cc1ccc(-n2nc3ccc(NC(=O)c4oc5ccc(C)cc5c4C)cc3n2)cc1	38% (active)
CC(C)c1ccc(C2Sc3ccccc3NC3=C2C(=O)c2ccccc23)cc1 (stereo not drawn)	85% (inactive)
CCOc1ccc(NC(=O)Cn2ccn3nc(-c4ccc(OC)c(OC)c4)cc3c2=O)cc1	102% (inactive)
Cc1cccc2c1-c1sc(C(=O)NCc3ccccc3Cl)cc1CO2	55% (inactive)

SMILES	survival
Cc1ccc(-c2onc(C)c2C)cc1S(=O)(=O)NC1CCC(C)CC1 (stereo not drawn)	82% (inactive)
COc1ccc(NC(=O)c2sc3nc[nH]c(=O)c3c2C)cc1	75% (inactive)
COc1ccc(OC)c(NC(=O)c2cn(CC(C)C)c(=O)c3cc(OC)c(OC)cc23)c1	50% (active)
CSc1ccc(CNC(=O)c2cc3cc(S(=O)(=O)N4CCCCC4)ccc3n2C)cc1	95% (inactive)
CC1CCN(c2oc(-c3ccc(COc4ccc(Cl)cc4)o3)nc2C#N)CC1	81% (inactive)
CCOc1ccc(CNC(=O)Cn2c(=O)c3cccn3c3ccc(F)cc32)cc1	80% (inactive)
COc1ccc(N2CCN(C(=O)NCc3noc4ccccc34)CC2)cc1	42% (inactive)
COc1cccc(C(=O)Nc2ccc3nc(N4CCC(C)CC4)cc(C)c3c2)c1	47% (inactive)
CCN(CC)CCNC(=O)CCn1c(=O)c2cccn2c2cccnc21	87% (inactive)
CCOc1ccc(CC(=O)Nc2ccc3nc(N4CCCCC4)cc(C)c3c2)cc1OCC	92% (inactive)
Cc1ccccc1CSc1cn(CC(=O)N2CCCC2)c2ccccc12	58% (inactive)
CCN1C(=O)/C(=C\C=C2/N(CC)c3ccc(C(=O)OC)cc3N2CC)SC1=S	78% (inactive)
CC1CCCN(Cc2c(O)ccc3c(=O)c(-c4ccc(Cl)cc4)c(C(F)(F)F)oc23)C1 (stereo not drawn)	46% (active)
Cc1ccc(CNc2nc3ccccc3n3c(C)nnc23)cc1	88% (inactive)
COc1ccc(S(=O)(=O)Nc2cccc(-c3ccc(N4CCOCC4)nn3)c2)cc1F	88% (inactive)
COc1cc(Cl)c(S(=O)(=O)NCCc2c(C)[nH]c3c(C)cccc23)cc1Cl	57% (inactive)
CCOC(=O)c1cnc2ccc(C)cc2c1Nc1ccc(OCc2ccccc2Cl)cc1	2% (active)
O=C(C1CC2c3ccccc3C1c1ccccc12)N1CCOCC1 (stereo not drawn)	86% (inactive)
Cc1cc(NC(=O)CCNS(=O)(=O)c2ccc3c(c2)CCCC(=O)N3)ccc1Br	76% (inactive)
Cc1c(Cl)cccc1NC(=O)c1ccc2snnc2c1	126% (inactive)
Cc1cccc(-c2noc(-c3cccnc3NCc3ccc(Cl)cc3)n2)c1	73% (inactive)
O=C(CSc1c2c(nc3ccc(Cl)cc13)CCCC2)NCc1ccccc1Cl	119% (inactive)
O=C(NCCc1ccc(Cl)cc1)c1cc(-c2ccc(Cl)cc2)n[nH]1	68% (inactive)
COc1ccc(CNC(=O)c2cn(-c3cccc(OC)c3)c(=O)c3ccccc23)cc1	67% (inactive)
O=C(CSc1oc(-c2cccs2)nc1S(=O)(=O)c1ccccc1)Nc1ccc(F)cc1	55% (inactive)

SMILES	survival
CC1CCC(NC(=O)CCc2cn(Cc3ccccc3Cl)c3ccccc23)CC1 (stereo not drawn)	51% (active)
O=C(O)Cn1ccc(=O)[nH]c1=O	96% (inactive)
CCCCn1nc(CC(=O)O)c2ccccc2c1=O	83% (inactive)
O=C(NCc1cccn1Cc1ccccc1)Nc1cccc(C(F)(F)F)c1	54% (inactive)
CCC1CCCCN1C1CC(=O)N(c2ccc(NC(C)=O)cc2)C1=O (stereo not drawn)	96% (inactive)
CCOc1ccc(NC(=O)C(=O)NCC(c2cccnc2)N2CCc3ccccc32)cc1 (stereo not drawn)	44% (inactive)
CC1CCN(C(=O)C(C)Sc2nc(-c3ccccc3)cc(C(F)(F)F)n2)CC1 (stereo not drawn)	-1% (active)
Cc1oc(-c2ccccc2)nc1Cn1c(=O)cc(-c2ccccc2)c2c(C)nn(C)c21	92% (inactive)
O=C(CCS(=O)(=O)c1cccc2nonc12)Nc1cccc(F)c1	67% (inactive)
COc1ccc(NC(=O)C(C)Sc2nc(C)cc(=O)[nH]2)cc1 (stereo not drawn)	101% (inactive)
CCc1ccc(CNC(=O)c2ccc(CS(=O)(=O)Cc3ccccc3C)o2)cc1	79% (inactive)
O=C(COc1ccccc1Cl)Nc1ccc(Cl)c(-c2nc3ccccc3o2)c1	51% (inactive)
Cc1cccc(C)c1NC(=O)Cn1cc(S(=O)(=O)Cc2ccc(F)cc2)c2ccccc21	78% (inactive)
Cc1c(Cl)cccc1NC(=O)C(=O)NCCc1csc2nc(-c3ccccc3F)nn12	6% (active)
Cc1ccc2cccc(NC(=O)c3ccc(OC(C)C)cc3)c2n1	95% (inactive)
Cc1ccc(C)c(N2CCN(C(=O)c3ccc4c(c3)N(Cc3ccc(F)cc3)C(=O)c3ccccc3S4=O)CC2)c1 (stereo not drawn)	101% (inactive)
Cc1ccc(C)c(NC(=O)CSc2c3c(nc4ccc(Cl)cc24)CCCC3)c1	53% (inactive)
Cc1ccc(-c2nnn3c2nc(NCCc2ccccc2)c2ccccc23)cc1	112% (inactive)
CCC(C(=O)NC1CCCC1)N(C(=O)Cn1nnc(-c2ccc(C)cc2)n1)c1ccc2c(c1)OCCO2 (stereo not drawn)	90% (inactive)
COc1ccc(-n2ncc(C(=O)NCCCN3CCCCC3)c2C2CCN(C(=O)OC(C)(C)C)CC2)cc1	73% (inactive)
CS(=O)(=O)N(Cc1ccccc1)c1ccc(C(=O)Nc2cccc(Cl)c2)cc1	36% (active)
O=C(CC1(O)C(=O)N(CCc2ccccc2)c2ccc(Br)cc21)c1ccccc1O (stereo not drawn)	40% (active)
CC(=O)OC1=CN(Cc2ccccc2)S(=O)(=O)c2ccccc21	71% (inactive)
